Measurements reported in PubChem BioAssay (NCI).
About 79,000 compounds went through this panel and 15% of them were active in at least one assay; those are over-represented in the sample as a whole. No stated cut-off is given here; in the data, active means growth inhibition above about 70%; inactive means the rest.

Key:
[1] = NCI Yeast Anticancer Drug Screen. Data for the rad50 strain (AID 155);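 further: 0% = growth of vehicle-only cultures of the same strain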; settings: S. cerevisiae rad50 strain growth inhibition, hits give high values; at 50.0 µM unless noted
Outline: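 Yeast carrying a defined DNA repair defect were exposed to test compounds, and growth was compared with vehicle-treated controls to give percent inhibition.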

[2] = NCI Yeast Anticancer Drug Screen. Data for the mec2-1 strain (AID 157); settings: S. cerevisiae mec2-1 strain, hits give high values; at 50.0 µM unless noted
Outline: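 Growth inhibition is read against vehicle-treated controls after compound exposure of the mec2-1 yeast strain, which is defective in DNA damage repair or cell cycle control.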

[3] = NCI Yeast Anticancer Drug Screen. Data for the sgs1 mgt1 strain (AID 161);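 further: 0% = growth of cultures given vehicle only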; settings: S. cerevisiae sgs1 mgt1 strain, hits give high values; at 50.0 µM unless noted
Outline: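 Growth of a repair-deficient yeast mutant was monitored after compound treatment and expressed as inhibition relative to vehicle-treated cultures.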

[4] = NCI Yeast Anticancer Drug Screen. Data for the cln2 rad14 strain (AID 165);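 further: 0% = growth equal to vehicle treated cultures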; settings: S. cerevisiae cln2 rad14 strain, hits give high values; at 50.0 µM unless noted
Outline: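 Growth inhibition, relative to vehicle-treated controls, is the read-out. The test organism is a yeast strain with defined genetic alterations, cln2 rad14.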

[5] = NCI Yeast Anticancer Drug Screen. Data for the bub3 strain (AID 167); settings: S. cerevisiae bub3 mutant strain, hits give high values; at 50.0 µM unless noted
Outline: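 Compounds were applied to a genetically altered yeast strain carrying a cell-cycle control defect. Growth inhibition was scored against vehicle-treated controls.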

[6] = NCI Yeast Anticancer Drug Screen. Data for the mlh1 rad18 strain (AID 175); settings: S. cerevisiae mlh1 rad18 strain growth inhibition, hits give high values; at 50.0 µM unless noted
Outline: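 Cells of a genetically altered yeast strain, deficient in DNA damage repair, were treated with compound. Their growth was then compared with that of vehicle-treated cultures to give inhibition.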

Measured: growth inhibition

O/N=C/c1ccc(O)cc1
inactive: [1] -63.2% | [2] -21.1% | [3] -14.4% | [4] -19.6% | [5] 2.55% | [6] -28.9%

CC(=O)c1cccc(OC(=O)Nc2ccccc2)c1
inactive: [1] 6.45% | [2] -10.2% | [3] 2.5% | [4] 4.3% | [5] -1.45% | [6] 22.4%

O=C(O)CCC(CC(=O)O)C(=O)O (centres undefined)
inactive: [1] 19.1% | [2] 4.95% | [3] 16% | [4] 13.7% | [5] 23.9% | [6] 15.4%

CN(C)C(=NN=C(N(C)C)N(C)C)N(C)C
inactive: [1] 12.2% | [2] -4.2% | [3] 0.05% | [4] -39% | [5] -5.85% | [6] 1.5%
